These results are taken from PubChem BioAssay (NCATS).

Structures are written as SMILES. Values joined by “and” are separate entries in the source; they are usually repeats but may differ in a detail not shown here. Equal entries are not always repeated. Results filed as inconclusive are left out. Active and inactive are the calls of the source. Calls follow the shape of the dose curve; as a rule, active = well fitted activation curve with a large enough effect; inconclusive = small, poorly fitted or top-dose-only effect; inactive = no such curve, though single readings can be large or run the other way.
Potency is read from the fitted curve at half-maximal effect.

Sequence of Cellular tumor antigen p53 (Homo sapiens) (P04637 whole entry, looked up): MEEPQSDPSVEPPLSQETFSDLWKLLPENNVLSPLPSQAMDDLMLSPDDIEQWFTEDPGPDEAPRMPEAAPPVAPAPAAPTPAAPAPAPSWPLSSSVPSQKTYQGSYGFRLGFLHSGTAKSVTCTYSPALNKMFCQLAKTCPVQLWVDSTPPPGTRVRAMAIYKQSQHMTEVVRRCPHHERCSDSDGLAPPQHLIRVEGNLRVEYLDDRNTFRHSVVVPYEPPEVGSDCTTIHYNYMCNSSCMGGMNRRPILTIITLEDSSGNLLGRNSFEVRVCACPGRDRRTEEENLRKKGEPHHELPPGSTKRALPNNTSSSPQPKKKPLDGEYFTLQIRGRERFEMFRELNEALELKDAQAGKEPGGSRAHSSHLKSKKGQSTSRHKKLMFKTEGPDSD

For the assay, the target named is Cellular tumor antigen p53 (Homo sapiens) (UniProt P04637). As to the kind of experiment: Primary qHTS for small molecule compounds that upregulate eGFP-tagged delta133p53alpha (in N-terminal) cells. (AID 2060322). Also: nearly all actives have a fitted effect of over 75% in size.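 As to activation: cells pre-induced with doxycycline then dosed without doxycycline; series mostly up to about 56 µM; 0% = DMSO vehicle and 100% = reference activator.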 Conditions: NCI-H358 eGFP-delta133p53alpha fluorescence, 24 h; activation: hits give high values. Summed up:
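NCI-H358 cells pre-induced 24 h with 10 ng/ml doxycycline for eGFP-delta133p53alpha, plated dox-free and exposed 24 h at 37C to titrated compounds. Fixed, Hoechst-stained; gated GFP peak intensity by laser scanning cytometry, normalized to DMSO (0%) and 57.5 uM 5-azacytidine (100%).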
For orientation: qHTS replaces the single test concentration by a dilution series.
Take `CCCCCCCCCCCCCCCC(=O)O`: the activation is -13.4% (inactive). The same measure, in the same setting: for `O=C(O)Cn1cnnn1` the value was -6.21% (inactive). On to `CCc1cnn2c(NCc3ccc[n+]([O-])c3)cc(N3CCCC[C@@H]3CCO)nc12`, for which the Potency is 0.0685 µM (active). Regarding `O=C1c2c(O)cc(O)cc2O[C@H](c2cc(O)c(O)c(O)c2)[C@H]1O`, the activation was -0.847% (inactive). Same read-out and setting: for `CCc1cccc(CC)c1NC(=O)CN(CC(=O)O)CC(=O)O` the value was 26.6% (inactive); for `C[C@H](N)C(=O)N[C@@H](C)C(=O)NC1[C@H]2CN(c3nc4c(cc3F)c(=O)c(C(=O)O)cn4-c3ccc(F)cc3F)C[C@@H]12` (stereo not given in full), -33.3% (inactive).

For the compound `CN1CCC[C@H]1CCO[C@](C)(c1ccccc1)c1ccc(Cl)cc1`, the activation is 16.8% (inactive). The same measure, in the same setting: the same measure for `OC[C@@H](O)[C@H](O)[C@H](O)[C@@H](O)CO`: -3.35% (inactive) and 22.6% (inactive).

As for `COc1ccc(CCC(=O)c2c(O)cc(O[C@@H]3O[C@H](CO)[C@@H](O)[C@H](O)[C@@H]3O[C@@H]3O[C@@H](C)[C@H](O)[C@@H](O)[C@@H]3O)cc2O)cc1O`, the activation was 22.6% (inactive). For the compound `CO[C@H]1/C=C\O[C@@]2(C)Oc3c(C)c(O)c4c(O)c(c(C=NN5CCN(C6CCCC6)CC5)c(O)c4c3C2=O)NC(=O)C(C)=CC=C[C@H](C)[C@H](O)[C@@H](C)[C@@H](O)[C@@H](C)[C@H](OC(C)=O)[C@H]1C`, the Potency is 24.3 µM (active). Take `CC=CCC(C)C(O)C1C(=O)NC(CC)C(=O)N(C)CC(=O)N(C)C(CC(C)C)C(=O)NC(C(C)C)C(=O)N(C)C(CC(C)C)C(=O)NC(C)C(=O)NC(C)C(=O)N(C)C(CC(C)C)C(=O)N(C)C(CC(C)C)C(=O)N(C)C(C(C)C)C(=O)N1C` (stereo not given): the activation is -6.27% (inactive). The same measure, in the same setting: for `O=C(O)c1ccccc1Nc1cc(Cl)ccc1C(=O)O` the value was -31% (inactive); for `Cl/C(=C\n1cncn1)c1ccc(Cl)cc1Cl`, -2.82% (inactive). Take `CC[C@]12CCCN3CCc4c(n(c5ccccc45)[C@@](O)(C(=O)OC)C1)[C@@H]32`: the activation was 5.02% (inactive). As for `COC(=O)[C@]12CCC(C)(C)C[C@@H]1[C@@H]1C(=O)C=C3[C@@]4(C)C=C(C#N)C(=O)C(C)(C)[C@@H]4CC[C@@]3(C)[C@]1(C)CC2`, the Potency is 10.9 µM (active).

For the compound `CCOC(=O)[C@H]1O[C@H]1C(=O)N[C@@H](CC(C)C)C(=O)NCCC(C)C`, the activation is 17.3% (inactive). In the case of `OCCOCCN1CCN(C(c2ccccc2)c2ccc(Cl)cc2)CC1` (stereo not given), the activation was 8.47% (inactive). On to `CCC(=O)O[C@]1(C(=O)COC)[C@@H](C)C[C@H]2[C@@H]3CCC4=CC(=O)C=C[C@]4(C)C3(F)[C@@H](O)C[C@@]21C` (stereo not given in full), for which the activation was -4.18% (inactive). Same read-out and setting: the same measure for `CC(C)OC(=O)c1cc2c(OCC(O)CNC(C)(C)C)cccc2[nH]1` (stereo not given): 20.9% (inactive); for `COC(=O)C1=C(C)NC(C)=C(C(=O)OCCc2ccc(N3CCN(C(c4ccccc4)c4ccccc4)CC3)cc2)C1c1cccc([N+](=O)[O-])c1` (stereo not given): -15.9% (inactive); for `Cc1ccnc2c1NC(=O)c1cccnc1N2C1CC1`: -6.69% (inactive) and 7.43% (inactive). On the same count and under the same terms, for `CO[C@@]1(NC(=O)CSC[C@@H](N)C(=O)O)C(=O)N2C(C(=O)O)=C(CSc3nnnn3C)CS[C@@H]21` the value was 13.4% (inactive); for `O=C(O)CCNC(=O)c1ccccc1`, -12.6% (inactive); for `CCN(CC)c1ccc(C(=C2C=CC(=[N+](CC)CC)C=C2)c2cc(S(=O)(=O)O)ccc2S(=O)(=O)[O-])cc1`, -8.47% (inactive). Take `C[C@H]1O[C@@H](O[C@H]2CC[C@@]3(C)[C@H](CC[C@@H]4[C@@H]3C[C@@H](O)[C@]3(C)[C@@H](C5=CC(=O)OC5)CC[C@]43O)C2)C[C@H](O)[C@@H]1O[C@H]1C[C@H](O)[C@H](O[C@H]2C[C@H](O)[C@H](O[C@@H]3O[C@H](CO)[C@@H](O)[C@H](O)[C@H]3O)[C@@H](C)O2)[C@@H](C)O1`: the Potency was 1.55 µM (active).

Regarding `CCn1c(=O)c2c(nc(C=Cc3ccc(OC)c(OC)c3)n2C)n(CC)c1=O`, the activation is -8.1% (inactive). Same read-out and setting: the same measure for `CC(C)C(=O)SCCCCCCC(=O)Nc1nc(-c2ccccc2)cs1`: 49.2% (inactive); for `O=C(C=Cc1ccc(/C=C/C(=O)Nc2ccc(C3=NCCN3)cc2)cc1)Nc1ccc(C2=NCCN2)cc1`: -8.95% (inactive). Consider `O=c1[nH]c(=O)n([C@H]2C[C@@H](O)[C@@H](CO)O2)cc1I`, for which the activation is 6.89% (inactive). Same read-out and setting: the same measure for `C[C@]12C=CC(=O)C=C1[C@@H](F)C[C@@H]1[C@@H]2[C@@H](O)C[C@@]2(C)[C@H]1CC[C@]2(O)C(=O)CO`: 7.53% (inactive); for `OCCN1C[C@H](O)[C@@H](O)[C@H](O)[C@@H]1CO`: 24.9% (inactive). Still for that read-out and setting: the same measure for `Cc1cc(C)nc(NS(=O)(=O)c2ccc(N)cc2)n1`: 24.3% (inactive); for `Nc1ccn([C@@H]2O[C@H](CO)[C@H](O)C2(F)F)c(=O)n1`: 10.5% (inactive); for `COc1cc(N)c(Cl)cc1C(=O)NC1CCN(CCCOc2ccc(F)cc2)CC1OC` (stereo not given): 13% (inactive). In the case of `COc1cccc(N(C)C(=S)Oc2ccc3c(c2)CCCC3)n1`, the activation is 25.4% (inactive) and -4.03% (inactive).

Turning to `CC12CCC(CC1)C(C)(C)O2`, the activation is -0.565% (inactive).

With `CCCCC(CC)COC(=O)c1ccccc1O` (stereo not given), the activation was -22.6% (inactive). Still for that read-out and setting: for `O=C1C(CCS(=O)c2ccccc2)C(=O)N(c2ccccc2)N1c1ccccc1` (stereo not given) the value was 15.1% (inactive); for `C[C@@H]1[C@H](C)CC[C@]2(C(=O)O)CC[C@]3(C)C(=CC[C@@H]4[C@@]5(C)C[C@@H](O)[C@H](O)[C@@](C)(CO)[C@H]5CC[C@]43C)[C@@H]12`, 36.3% (inactive). Still for that read-out and setting: the same measure for `CCc1c(C)nc2c(-c3cnn(-c4cc(CO)ccn4)c3)c[nH]n2c1=O`: 5.67% (inactive).
